Bioassay records from PubChem BioAssay.
Most compounds without a hit are left out; they make up all but 3.1% or so of the library.
NadD block – NadD (S. aureus) enzyme inhibition; purified NadD enzyme, colorimetric absorbance read-out; inhibition, % at 20 µM; 360,000 compounds, 0.78% hits; in the data active means inhibition above about 26%
Mot1-301 SUMO – blocks SUMOylation pathway, rescuing yeast Mot1-301 growth; S. cerevisiae Mot1-301 growth rescue, ATP luminescence, 38.5C; percent above DMSO median, 100 means doubled; growth rescue, % at 18.8 µM; 320,000 compounds, 1% hits;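 active means every valid replicate shows activation above 250% relative to neutral control wells; inactive means the rest, any valid replicate at or below 250%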;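 further: OY570 slx delta 5 strain wells were the positive control but not used for scaling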
FAS-TE inh – blocks the thioesterase domain of human fatty acid synthase; recombinant FAS-TE, OMFH fluorogenic substrate, fluorescence endpoint; inhibition, % at 15 µM; 360,000 compounds, 0.67% hits;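 active means compounds whose normalised, plate-corrected inhibition of enzyme fluorescence in the single-dose primary screen is 50% or more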;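 further: 0% = DMSO with enzyme and 100% = substrate without enzyme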
ATG4B inh – blocks human ATG4B protease cleavage of LC3 substrate | Q9Y4P1 | ATG4B cleavage of LC3-PLA2, NBD-HPC fluorescence, 1 h | inhibition, % at 8.33 µM | 340,000 compounds, 0.51% hits | AID 504462; in the data active means inhibition above about 40%
Target sequence (Q9Y4P1 whole entry, looked up): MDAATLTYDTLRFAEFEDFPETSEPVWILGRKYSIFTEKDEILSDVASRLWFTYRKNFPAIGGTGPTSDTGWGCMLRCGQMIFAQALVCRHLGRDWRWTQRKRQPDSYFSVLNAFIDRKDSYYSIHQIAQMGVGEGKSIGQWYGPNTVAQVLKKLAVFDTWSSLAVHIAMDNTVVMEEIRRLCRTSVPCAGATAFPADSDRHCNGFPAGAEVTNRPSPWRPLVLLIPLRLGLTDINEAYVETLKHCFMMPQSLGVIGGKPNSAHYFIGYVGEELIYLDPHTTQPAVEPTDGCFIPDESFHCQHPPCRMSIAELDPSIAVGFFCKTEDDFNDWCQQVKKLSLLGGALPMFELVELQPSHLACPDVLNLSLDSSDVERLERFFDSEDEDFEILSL
Calb FLC – C. albicans growth modulation with fluconazole; C. albicans CaCi-2 (fluconazole-resistant clinical isolate) + fluconazole, Alamar Blue growth, 48 h; growth inhibition, % (no concentration beside the values); 300,000 compounds, 0.57% hits; AID 1979;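 active means growth inhibition above about 58% in most replicates, limit read from the data, passing the limit was not always enough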;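 further: all wells also contain fluconazole at 8 µg/ml as a sub-toxic cotreatment; 0% = median of DMSO wells and 100% = median of geldanamycin control wells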
Numbers without * were called inactive.

What do the screens show for `CC[n+]1c(C=C2C=C(C)OC(C)=C2)sc2ccccc21`?
NadD block: 10; FAS-TE inh: -1; ATG4B inh: 0; Calb FLC: 108*

Results for COCCN(C(=O)COC(=O)C12CC3CC(CC(C3)C1)C2)c1c(N)n(Cc2ccccc2)c(=O)[nH]c1=O ?
NadD block: 7; FAS-TE inh: 8; ATG4B inh: -66

Results for Cc1nc2ccccc2cc1OCc1ccccc1 ?
NadD block: 2; Mot1-301 SUMO: -10; FAS-TE inh: 10; ATG4B inh: -1; Calb FLC: 107*

What do the screens show for `COc1ccc(CCn2c(C)cc3c(c2=O)C(c2ccc4c(c2)OCO4)C(C#N)=C(N)O3)cc1OC` (configuration not stated)?
NadD block: 12; Mot1-301 SUMO: -4; FAS-TE inh: 12; ATG4B inh: -8; Calb FLC: 109*

What do the screens show for `O=C(NNC1=C(C(=O)C(F)(F)F)CCC1)c1cccc(O)c1`?
NadD block: 2; Mot1-301 SUMO: 19; FAS-TE inh: 10; ATG4B inh: 1; Calb FLC: -24

How did O=C(CN1CCN(c2ncc(C(F)(F)F)cc2Cl)CC1)N1CCN(c2ncc(C(F)(F)F)cc2Cl)CC1 do in these assays?
NadD block: -5; Mot1-301 SUMO: 38; FAS-TE inh: 18; ATG4B inh: -7; Calb FLC: 3

What do the screens show for `CN(C)c1ccc(/C=C(/C(=O)c2ccc(Cl)cc2Cl)n2cncn2)cc1`?
NadD block: -3; Mot1-301 SUMO: 308*; FAS-TE inh: -23; ATG4B inh: 2; Calb FLC: -2

Results for CCN(CC)CCCCCCCCOC(=O)c1cc(OC)c(OC)c(OC)c1 ?
NadD block: -3; Mot1-301 SUMO: 29; FAS-TE inh: 2; ATG4B inh: 4

How did O=C(/C=C/c1cccs1)NC(=S)NNC(=O)c1ccccc1O do in these assays?
NadD block: 2; Mot1-301 SUMO: 11; FAS-TE inh: -3; ATG4B inh: 1; Calb FLC: 118*

What do the screens show for `Cc1ccc2c(c1)[C@H]1[C@H](CO2)[C@H](c2ccccc2)[C@]2(C)C(=O)Nc3ccc(Cl)cc3C(=O)N12`?
NadD block: 5; Mot1-301 SUMO: 191; FAS-TE inh: 33; ATG4B inh: 7

How did Cc1cc(/C=C2\C(=N)N3C(SCc4ccccc4)=NSC3=NC2=O)c(C)n1Cc1ccccc1 do in these assays?
NadD block: 31*; Mot1-301 SUMO: 2; FAS-TE inh: -2; ATG4B inh: 6; Calb FLC: 10

What do the screens show for `COc1cc2c(cc1OC)C(COc1ccc([N+](=O)[O-])cc1)NCC2` (configuration not stated)?
NadD block: -3; Mot1-301 SUMO: 31; FAS-TE inh: 3; ATG4B inh: -1; Calb FLC: -3

What do the screens show for `COc1cc(/C=c2\sc3n(c2=O)CCCN=3)ccc1O`?
NadD block: 8; Mot1-301 SUMO: -4; FAS-TE inh: -3; ATG4B inh: -13; Calb FLC: -1

How did CC[C@]12C(=O)N(C)C[C@H]([C@@H]3C(=O)N(Cc4ccccc4)C(=O)[C@@H]31)N2C(=O)c1ccc(Br)cc1 do in these assays?
NadD block: 3; FAS-TE inh: -10; ATG4B inh: -1

How did O=S1(=O)CC(N2CCN(CCO)CC2)CN1Cc1cn(Cc2cccc(C(F)(F)F)c2)nn1 (configuration not stated) do in these assays?
NadD block: -5; FAS-TE inh: -8

What do the screens show for `Cn1c(=O)n(C)c2cc3[nH]cnc3cc21`?
NadD block: -6; Mot1-301 SUMO: -15; FAS-TE inh: -5; ATG4B inh: -5; Calb FLC: 5

How did CCOC(=O)C(=O)N/N=C/c1ccc(F)cc1 do in these assays?
NadD block: 4; Mot1-301 SUMO: -8; FAS-TE inh: -4; ATG4B inh: -6; Calb FLC: -6

How did Clc1ccc(-n2nnnc2Sc2ncnc3sccc23)cc1 do in these assays?
NadD block: 5; Mot1-301 SUMO: 578*; FAS-TE inh: 29; ATG4B inh: 4; Calb FLC: 26

How did CCC1CC(C(=O)Nc2ccccc2)C(=O)O1 (configuration not stated) do in these assays?
NadD block: -2; Mot1-301 SUMO: 301*; FAS-TE inh: -7; ATG4B inh: -7; Calb FLC: -5

What do the screens show for `Cc1ccccc1NC(=O)c1ccc(NC(=O)C2CCCO2)cc1` (configuration not stated)?
NadD block: -8; Mot1-301 SUMO: -15; FAS-TE inh: -4; ATG4B inh: -1; Calb FLC: 3

How did Cc1ccc(C(=O)Nc2sc3c(c2C(=O)NCc2ccco2)CCCC3)cc1 do in these assays?
NadD block: 3; Mot1-301 SUMO: -5; FAS-TE inh: 21; ATG4B inh: 0

How did Cc1ccc(-n2ncc(Br)c(Br)c2=O)cc1 do in these assays?
NadD block: 1; FAS-TE inh: 6; ATG4B inh: 5; Calb FLC: 97*

Results for CCN=c1scc(C)n1/N=C/c1ccc(O)c(O)c1O ?
NadD block: 11; Mot1-301 SUMO: 5; FAS-TE inh: -7; ATG4B inh: -7; Calb FLC: 88*

How did O=C(O)C1Nc2c(O)cc(Cl)c([N+](=O)[O-])c2C2C=CCC12 (configuration not stated) do in these assays?
NadD block: 63*; Mot1-301 SUMO: -8; FAS-TE inh: 8; ATG4B inh: 16; Calb FLC: 9

How did NC(=O)CSc1oc(-c2ccco2)nc1S(=O)(=O)c1ccc(F)cc1 do in these assays?
NadD block: -10; Mot1-301 SUMO: 67; FAS-TE inh: -4; ATG4B inh: -5; Calb FLC: -1

Results for CC(Sc1nnc(NCc2ccccc2)s1)C(=O)Nc1ccc2c(c1)C(=O)c1ccccc1C2=O (configuration not stated) ?
NadD block: 38*; Mot1-301 SUMO: -6; FAS-TE inh: 33; ATG4B inh: 22; Calb FLC: 22

How did c1ccc(-c2cccc(-c3ccccn3)n2)nc1 do in these assays?
NadD block: -6; Mot1-301 SUMO: 6; FAS-TE inh: -3; ATG4B inh: -4; Calb FLC: 100*

Results for COc1cc(C(=O)Oc2c(CN3CCOCC3)cc(Cl)c3cccnc23)cc(OC)c1OC ?
NadD block: 0; Mot1-301 SUMO: 6; FAS-TE inh: 8; ATG4B inh: -5; Calb FLC: 94*

Results for N#C/C(=C\c1ccc(O)c(O)c1)C(=O)Nc1cccc2ncccc12 ?
NadD block: 86*; Mot1-301 SUMO: -1; FAS-TE inh: 2; ATG4B inh: 3; Calb FLC: 97*

How did C=CCNC(=S)NCC1COc2ccccc2O1 (configuration not stated) do in these assays?
NadD block: -6; Mot1-301 SUMO: 4; FAS-TE inh: -12; ATG4B inh: 0; Calb FLC: 14

How did O=C(CNc1cccc2ccccc12)N/N=C/c1ccc[nH]1 do in these assays?
NadD block: 4; Mot1-301 SUMO: 11; FAS-TE inh: 5; ATG4B inh: -4; Calb FLC: 0

What do the screens show for `COc1ccc(-n2c(C)n[nH]c2=O)cc1OC`?
NadD block: 3; Mot1-301 SUMO: 347*; FAS-TE inh: -4; ATG4B inh: 5; Calb FLC: 15
